Screening results: PubChem BioAssay, Broad Institute
Rows were chosen to be rich in hits. Some 2.5% of all compounds tested hit in one or more screens of this group.
NSD2 inh – NSD2 (human) methyltransferase inhibition; AID 743445; actives 0.54% (n = 310,000); inhibition, % at 12.5 µM; NSD2 peptide methylation, AlphaScreen, 120 min; in the data active = inhibition above about 50%
Target sequence (O96028 whole entry, looked up): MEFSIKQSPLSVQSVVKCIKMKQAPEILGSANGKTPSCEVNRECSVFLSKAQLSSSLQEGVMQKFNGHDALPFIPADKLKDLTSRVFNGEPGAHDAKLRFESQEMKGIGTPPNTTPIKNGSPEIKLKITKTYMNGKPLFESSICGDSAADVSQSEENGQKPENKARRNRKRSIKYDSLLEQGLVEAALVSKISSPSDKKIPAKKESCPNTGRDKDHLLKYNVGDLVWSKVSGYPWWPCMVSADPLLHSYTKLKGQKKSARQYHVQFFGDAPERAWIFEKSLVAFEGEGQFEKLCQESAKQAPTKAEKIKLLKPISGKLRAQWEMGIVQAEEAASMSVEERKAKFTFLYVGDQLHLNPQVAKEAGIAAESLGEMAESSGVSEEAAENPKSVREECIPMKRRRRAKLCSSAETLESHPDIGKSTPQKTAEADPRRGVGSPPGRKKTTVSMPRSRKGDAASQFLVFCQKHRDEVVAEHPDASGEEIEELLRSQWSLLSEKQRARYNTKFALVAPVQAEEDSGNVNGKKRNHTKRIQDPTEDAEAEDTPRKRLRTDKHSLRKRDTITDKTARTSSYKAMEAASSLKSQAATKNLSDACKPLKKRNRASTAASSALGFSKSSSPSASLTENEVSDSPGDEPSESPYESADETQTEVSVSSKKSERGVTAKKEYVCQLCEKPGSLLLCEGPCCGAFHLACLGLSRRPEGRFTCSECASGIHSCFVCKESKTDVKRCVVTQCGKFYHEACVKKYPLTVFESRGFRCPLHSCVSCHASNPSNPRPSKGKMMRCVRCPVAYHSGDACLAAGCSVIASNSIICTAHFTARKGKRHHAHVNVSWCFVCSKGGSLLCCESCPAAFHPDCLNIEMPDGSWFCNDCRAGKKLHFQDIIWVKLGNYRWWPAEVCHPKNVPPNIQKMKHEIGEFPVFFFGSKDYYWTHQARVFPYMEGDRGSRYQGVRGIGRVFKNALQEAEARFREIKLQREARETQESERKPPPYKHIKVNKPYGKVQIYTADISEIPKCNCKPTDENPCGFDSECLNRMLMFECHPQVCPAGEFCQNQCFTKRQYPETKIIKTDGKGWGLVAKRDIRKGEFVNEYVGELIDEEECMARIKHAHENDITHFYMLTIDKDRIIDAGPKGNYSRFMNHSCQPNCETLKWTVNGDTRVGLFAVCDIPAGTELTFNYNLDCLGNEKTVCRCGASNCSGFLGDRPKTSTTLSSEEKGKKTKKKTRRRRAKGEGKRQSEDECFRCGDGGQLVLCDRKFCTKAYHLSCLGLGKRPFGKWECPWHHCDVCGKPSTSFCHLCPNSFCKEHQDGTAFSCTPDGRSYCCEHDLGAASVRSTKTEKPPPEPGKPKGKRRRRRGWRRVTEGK
RAD52 inh – inhibitors of human RAD52 DNA annealing; recombinant RAD52 DNA annealing, FRET fluorescence; inhibition, % at 18.7 µM; actives 0.46% (n = 360,000);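 active = every replicate showing at least 50% inhibition; inconclusive = mean inhibition at least 50% but not in every replicate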
Ecoli rRNA inh – inhibits bacterial ribosomal RNA function over humanized ribosomes | E. coli WT GFP vs humanized-ribosome RFP mutants, fluorescence, 24 h; stronger effect = lower value; DMSO median 0, no signal -100 | GFP signal change (wild-type ribosome), % (test concentration not listed) | actives 1.6% (n = 350,000) | AID 720706;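 active = significant combined selectivity score with lowered wild-type GFP, culture density cut under 30%, mutant RFP and density less affected; inactive = any of these conditions unmet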
AF4-AF9 inh – MLL-AF4/AF9 protein interaction inhibition. AlphaScreen, biotin-AF4 peptide binding to FLAG-AF9. actives 0.47% (n = 350,000). inhibition, % at 10 µM;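 active = every replicate reaching a set inhibition limit, whatever the replicate mean, cut at about 25% in these data; inconclusive = mean inhibition reaches that limit but some replicates miss it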;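 note: 0% = plate neutral control median and 100% = total signal loss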
CASP6 VEID inh – blocks human caspase-6 cleavage activity | P55212 | purified caspase-6, Z-VEID-R110 cleavage fluorescence | inhibition, % at 12.5 µM | actives 0.53% (n = 350,000);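 active = mean inhibition across replicates at least about 35%, with every replicate also reaching that limit, limit read from the data; inconclusive = only one of the two criteria met; inactive = neither criterion met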;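 note: 0% = median of neutral control wells and 100% = no fluorescence left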
AlphaScreen intf – counter-screen: AlphaScreen signal interference; shares compounds with AF4-AF9 inh; actives 45% (n = 530); AC50, µM (top dose mostly 12 µM), without a hit: at the highest dose activity change, negative = inhibition; signal luminescence; AID 720494; cut-off not given, nearly all actives have AC50 up to about 14 µM
* hit, by the source's call; u = inconclusive; x = no result shown; ! = not active in a repeat.

SMILES	NSD2 inh	RAD52 inh	Ecoli rRNA inh	AF4-AF9 inh	CASP6 VEID inh	AlphaScreen intf
CN(C(=O)Nc1ccccc1)C1CCS(=O)(=O)C1 (centres undefined)	-1	x	x	x	x	x
C(=C1c2ccccc2-c2ccccc21)c1ccccn1	2	-6	-8	19	-4	-31%
CO[C@H]1CN(C)C(=O)c2cc(NC(=O)C3CCC3)ccc2OC[C@@H](C)N(CC2CCCCC2)C[C@@H]1C	x	5	-9	3	0	x
CC1CCN(C2=C(NS(=O)(=O)c3ccc(Br)cc3)C(=O)c3ccccc3C2=O)CC1	30	-2	-3	50*	-1	-36%
CC(C)=CCc1cc(-c2oc3cc(O)cc(O)c3c(=O)c2O)ccc1O	x	-9	x	35*	19	-42%
O=C(c1cc(COc2ccc(F)cc2F)on1)N1C[C@H]2CC[C@H]1C2	-2	-4	-6	0	-11	x
Cn1c(=O)c2c(nc(CN3CCOCC3)n2CCCc2ccccc2)n(C)c1=O	-3	x	x	x	x	x
Cc1ccc(S(=O)(=O)N[C@@H]2CC[C@@H](CCNC(=O)c3ccc4c(c3)OCO4)O[C@@H]2CO)cc1	x	4	2	-1	-2	x
COc1cc(OC)c2c(c1C(CCN1CCOCC1)c1ccc(N(C)C)cc1)OC(=O)CC2c1ccc(N(C)C)cc1 (centres undefined)	x	-10	1	65*	4	13µM*
O=C(C[C@H]1CC[C@@H]2[C@H](COC[C@@H](O)CN2S(=O)(=O)c2ccccc2)O1)NCC1CCCCC1	x	94*	x	39*	0	-18%
Cc1cc(C(=O)Nc2cccc3c2O[C@H](CN(C)S(=O)(=O)c2cccs2)[C@@H](C)CN([C@H](C)CO)C3=O)n(C)n1	x	-1	5	-12	1	x
Fc1ccc(C(c2ccc(F)cc2)N2CCN(C/C=C/c3ccccc3)CC2)cc1	x	-3	x	34*!	-1	11%
Oc1c(C(Nc2cccc(C(F)(F)F)c2)c2ccncc2)ccc2cccnc12 (centres undefined)	x	-10	-50	33*	7	4.8µM*
COc1ccc2c3c([nH]c2c1)[C@H](CO)N(Cc1cccc(F)c1)CC31CN(CC2CC2)C1	x	5	2	23	5	x
COc1ccc(N2CCC(CNC(=S)Nc3ccc(C)cc3C)C2)cc1 (centres undefined)	12	-14	-4	u	-6	-14%
COc1ccc(C#Cc2ccc3c(c2)[C@@H]2[C@@H](CCN2C(C)=O)[C@H](CO)N3C)cc1	x	x	1	x	x	x
Cc1ccc(-c2ccc(C3[C@@H]4CN(Cc5ccccc5)C[C@H]3N4)cc2)cc1 (some centres undefined)	x	x	0	x	x	x
Cc1ccc(OCCC(=O)OCC(=O)NCc2ccccc2)cc1	-2	-11	9	-22	2	x
C/C(=N\NC(=O)Cc1csc(N2CCOCC2)n1)c1ccccc1	0	x	x	x	x	x
COc1ccc(NC(=O)Nc2ccc3c(c2)C(=O)N([C@@H](C)CO)C[C@@H](C)[C@@H](CN(C)Cc2ccccc2)OCCCC[C@H](C)O3)cc1	x	41	-1	3	0	x
COc1ccc2c3c([nH]c2c1)[C@@H](CO)N(C(=O)Nc1c(C)noc1C)CC31CN(CC2CC2)C1	x	x	3	x	x	x
CCc1ccc(-c2nc(CSCC(=O)N3CCN(c4ncccn4)CC3)c(C)o2)cc1	x	-1	-8	-10	-1	0%
Cn1c(=O)c([N+](=O)[O-])c(NCCc2ccccc2)c2ccccc21	2	x	x	x	x	x
COc1ccccc1C#Cc1cnc2c(c1)C(=O)N([C@@H](C)CO)C[C@@H](C)[C@H](CN(C)S(=O)(=O)c1cn(C)cn1)O2	x	4	-2	2	-3	x
CCOc1ccc(NCc2cccn2-c2nnc(N3CCC(C(=O)NCCCN4CCCCC4CC)CC3)s2)cc1 (centres undefined)	31	33	3	38*	-88	11µM*
SMILES	NSD2 inh	RAD52 inh	Ecoli rRNA inh	AF4-AF9 inh	CASP6 VEID inh	AlphaScreen intf
C[C@H](CO)N1C[C@H](C)[C@@H](CN(C)C(=O)Nc2cccc3ccccc23)Oc2c(NS(=O)(=O)c3cccs3)cccc2C1=O	x	-2	-2	1	3	x
CCOC(=O)C1CCCN(C2=C(NS(=O)(=O)c3ccc(Br)cc3)C(=O)c3ccccc3C2=O)C1 (centres undefined)	46	7	-10	52*	x	-20%
COc1ccc(OCC(=O)NCCC2=CCCCC2)c([N+](=O)[O-])c1	1	8	x	-5	6	x
COc1cccc(/C=N/N(C)C2=NS(=O)(=O)c3ccccc32)c1O	6	1	-2	-3	-3	x
C[C@@H]1CN([C@@H](C)CO)C(=O)c2cc(NS(=O)(=O)c3cn(C)cn3)ccc2O[C@@H]1CN(C)C(=O)Nc1ccc2c(c1)OCO2	x	5	6	-2	2	x
C[C@@H]1CN([C@H](C)CO)S(=O)(=O)c2ccc(C#CC(C)(C)O)cc2O[C@@H]1CN(C)C(=O)CN(C)C	x	10	1	1	0	x
CC(C)OCCCN(C)C1CCN(S(=O)(=O)c2ccc(-c3cc(C(F)(F)F)on3)s2)CC1	0	x	x	x	x	x
CN(C)C(CNC(C(=O)Nc1ccc([N+](=O)[O-])cc1Br)c1ccccc1)c1ccccc1 (centres undefined)	-3	4	-14	35*	0	-23%
O=C(COC(=O)c1ccccc1NC(=O)c1ccco1)NC1CC1	0	-3	7	-2	1	x
O=C(NCc1ccccc1)c1cc(-c2ccncc2)nc2ccccc12	-3	-9	1	4	1	x
CCOC(=O)C1CCN(C2=C(NS(=O)(=O)c3ccc(Cl)cc3)C(=O)c3ccccc3C2=O)CC1	67*	-18	-14	30*	0	1%
Cc1noc(C)c1NC(=O)N(C)C[C@@H]1OCCCC[C@H](C)Oc2ccc(NC(=O)c3ccncc3)cc2C(=O)N([C@@H](C)CO)C[C@H]1C	x	-20	2	-2	0	x
Cc1cccc(Nc2cc(C)c3c(O)cccc3n2)c1C	x	-72	-45	28*	6	-30%
O=C1C(NS(=O)(=O)c2cccs2)=C(N2CCN(c3cccc(Cl)c3)CC2)C(=O)c2ccccc21	19	x	x	x	x	x
CCCNC(=O)N1CC2(CN(C(=O)c3cccc(F)c3)C2)c2c([nH]c3cc(OC)ccc23)[C@@H]1CO	x	16	-2	-5	3	x
O=C(Nc1ccc(N2CCCC2)c(Cl)c1)c1ccc([N+](=O)[O-])o1	3	-2	-56	49*	5	13µM*
COc1cc(OC)c2c(-c3ccccc3)cc(=O)oc2c1C(CCN1CCOCC1)c1ccc(N(C)C)cc1 (centres undefined)	x	-6	-2	39*	-2	-20%
